Measurements: the supplement of paper PMC12339681
Where a name gives a salt, the structure may show the parent alone.

The molecules below were run on PBMC-derived induced microglia-like cells (piMGLC) (assay: synaptosome phagocytic index relative to DMSO control (fraction of DMSO); higher = more phagocytosis). Conditions: concentration: 10 uM (2 uM for compounds listed in Table S2); pretreatment time: 24 h; assay time: 3 h.

SMILES	synaptosome phagocytic index
O=S1(=O)N[C@H]2CCCN2c2ccccc21	0.742
CS(=O)(=O)c1ccc(C(=O)Nc2ccc(Cl)c(-c3ccccn3)c2)c(Cl)c1 [Vismodegib]	0.948
O=C(NC1CCCCC1)N(Cc1ccccc1)CC1CCNCC1	0.882
O=c1c(-c2ccc(O)cc2)coc2cc(O)cc(O)c12 [Genistein]	0.792
CN1C2CCCC1CC(NC(=O)c1nn(C)c3ccccc13)C2 (centres undefined) [Granisetron_(Hydrochloride)]	0.891
CCOCc1cc(OC)c(-c2ccc(C[C@H](NC(=O)c3c(F)cccc3F)C(=O)O)cc2)c(OC)c1 [Firategrast]	0.931
O=C(O)Cc1ccccc1Nc1c(Cl)cccc1Cl [Diclofenac]	1.01
CCCCOc1ccc(C(=O)CCN2CCCCC2)cc1 [Dyclonine_(hydrochloride)]	0.68
Clc1ccc(COC(Cn2ccnc2)c2ccc(Cl)cc2Cl)c(Cl)c1 (centres undefined) [Miconazole_(nitrate)]	1.09
N#Cc1ccc(Cn2ccc(NC(=O)Cc3ccc(C4(C(F)(F)F)CC4)cc3)n2)nc1	1.06
CN1C(C(=O)Nc2ccccn2)=C(O)c2ccccc2S1(=O)=O [Piroxicam]	0.661
Nc1ccn([C@@H]2O[C@H](CO)[C@@H](O)[C@@H]2O)c(=O)n1 [Cytarabine]	0.44
CN1C(=O)OC(C)(C)C1=O [Trimethadione]	0.751
NC(=O)OCC(COC(N)=O)c1ccccc1 [Felbamate]	0.618
CCN1CCN(Cc2ccc(Nc3ncc(F)c(-c4cc(F)c5nc(C)n(C(C)C)c5c4)n3)nc2)CC1 [Abemaciclib]	0.228
O=C(NCc1ccc(F)cc1)N1CCN2C(=O)OC(c3ccccc3)(c3ccccc3)C2C1 (centres undefined)	0.552
Nc1ccn([C@@H]2CS[C@H](CO)O2)c(=O)n1 [Lamivudine]	0.89
CCN1CCN(Cc2ccc(-c3cc4c(N[C@H](C)c5ccccc5)ncnc4[nH]3)cc2)CC1	0.0989
CCC(=O)NCC[C@@H]1CCc2ccc3c(c21)CCO3 [Ramelteon]	0.767
C#CCN[C@@H]1CCc2ccccc21 [Rasagiline_(mesylate)]	0.965
Cc1cc(Oc2cncnc2)cc(C(=O)Nc2ccc(F)cn2)n1 [Auglurant]	1.03
CC1=C(/C=C/C(C)=C/C=C/C(C)=C/C(=O)O)C(C)(C)CCC1 [Retinoic_acid]	0.339
NC1CCN(c2cccc(Cl)n2)CC1	0.648
OCCN1CCN(CCCN2c3ccccc3Sc3ccc(Cl)cc32)CC1 [Perphenazine]	0.197
